# PubChem BioAssay
# The source made the active and inactive calls. Unless noted, no rule for the calls is given here.
# Columns and labels:
# [1] = system: XIP peptide (Xip251-270) binding; assay: small-molecule binders of XIP peptide, primary screen, biochemical, small-molecule microarray, fluorescence 635/667 nm, 0.1 µg/mL protein (AID 1182); details: fluorescent protein binding, 635 nm, higher = more signal, called active from +8 up or from −8 down
# XIP peptide (Xip251-270) = assay: small-molecule binders of XIP peptide, primary screen, biochemical, small-molecule microarray, fluorescence 635/667 nm, 0.5 µg/mL protein (AID 1183); details: small-molecule microarray binding, fluorescence 635 nm; higher = more signal
# [2] = Plasmodium falciparum growth inhibition, primary screen, strain 3D7, DAPI fluorescence, 100 nL (AID 1184);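 also: parasites grown inside human red blood cells in medium with human serum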; details: P. falciparum 3D7 growth, 3 d, higher = more signal
# [3] = target: Homeobox protein Hox-A13 (Mus musculus) (UniProt Q62424); assay: inhibitors of HoxA13-DNA binding, primary screen, biochemical, fluorescence polarization, labeled oligonucleotide (AID 1185); details: 15 min, higher = more signal, called active from +8 up or from −8 down
# [4] = inhibitors of hydroxyurea-induced Chk1 phosphorylation, primary screen, imaging, HeLa, phospho-Chk1 antibody, percent positive cells (AID 1186); details: hydroxyurea-induced phospho-Chk1 immunofluorescence imaging, higher = more signal
# [5] = inhibitors of hydroxyurea-induced Chk1 phosphorylation, primary screen, imaging, HeLa, phospho-Chk1 nuclear intensity (AID 1187); details: hydroxyurea-induced phospho-Chk1 immunofluorescence imaging, higher = more signal
# Sequence of Homeobox protein Hox-A13 (Mus musculus) (Q62424 whole entry, looked up): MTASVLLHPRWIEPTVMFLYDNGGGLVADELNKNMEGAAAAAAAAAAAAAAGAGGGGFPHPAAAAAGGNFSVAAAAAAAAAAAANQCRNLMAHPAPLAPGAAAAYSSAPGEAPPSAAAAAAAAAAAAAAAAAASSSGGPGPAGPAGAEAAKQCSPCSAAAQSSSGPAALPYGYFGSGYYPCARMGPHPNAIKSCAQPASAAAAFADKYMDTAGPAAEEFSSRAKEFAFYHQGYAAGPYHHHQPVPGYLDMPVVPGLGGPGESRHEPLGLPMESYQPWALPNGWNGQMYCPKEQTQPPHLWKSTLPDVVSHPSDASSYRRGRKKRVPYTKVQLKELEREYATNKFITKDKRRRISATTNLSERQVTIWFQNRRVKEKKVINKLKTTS
Structure (SMILES),composite z-score [1],composite z-score (XIP peptide (Xip251-270)),z-score [2],z-score [3],z-score [4],z-score [5]
COCCOC(=O)N1C(=O)[C@@]2(c3ccccc31)[C@H](C(=O)N1CCCCCCC1)[C@H]1C(=O)O[C@H](c3ccccc3)[C@H](c3ccccc3)N1[C@@H]2c1ccccc1OCCO,2.16 (inactive),0.83,-2.1,3.39 (inactive),-0.26 (inactive),-0.299 (inactive)
CC(C)(C)OC(=O)CC[C@@]1(C(=O)N2CCOCC2)N=C(c2ccc(OCCCO)cc2)O[C@@H]1c1ccccc1N=[N+]=[N-],0.14 (inactive),0.84,-1.97,-4.17 (inactive),-0.496 (inactive),-0.439 (inactive)
Cc1ccc([C@H]2C(C(=O)O)=C[C@@H](C(C)C)N2S(=O)(=O)c2ccc(C)cc2)cc1,0.165 (inactive),0.386,1.65,-4.3 (inactive),-0.482 (inactive),-1.01 (inactive)
CCCNC(=O)[C@@]1(C)c2ccccc2C(=O)N(Cc2cc(C(F)(F)F)cc(C(F)(F)F)c2)[C@H]1c1ccc(CO)cc1,0.977 (inactive),0.665,-1.63,-4.26 (inactive),-0.0596 (inactive),-0.0865 (inactive)
CCCNC(=O)[C@@]1(C)c2ccccc2C(=O)N(C(C)C)[C@H]1c1ccc(CO)cc1,-0.358 (inactive),-0.395,-1.46,-3.3 (inactive),-0.017 (inactive),-0.211 (inactive)
CC(=O)NCCCC[C@@H]1NC(=O)[C@@H]2C[C@H](C(=O)NCCCCCC[N+](C)(C)C)[C@H](c3cccc(OCCO)c3)N2C1=O,1.52 (inactive),0.345,0.129,-4.94 (inactive),-0.502 (inactive),-0.0493 (inactive)
O=C1OCC=C[C@H]2OC34C=CCN(c5ccc(Cl)cc5)C(=O)[C@H]3N(CCCO)C(=O)[C@@H]4[C@@H]12 (some centres not stated),1.92 (inactive),-0.501,-1.39,-2.31 (inactive),-0.0921 (inactive),-0.389 (inactive)
CCCCC(=O)N(Cc1ccccc1F)[C@@H]1CC(C(=O)NCCO)=C[C@H](Oc2c(I)cc(CO)cc2OC)[C@H]1O,0.466 (inactive),0.704,-1.66,-7.53 (inactive),0.148 (inactive),0.545 (inactive)
CC1CC/C=C\[C@H]2OC34C=CCN(c5ccc6ccccc6c5)C(=O)[C@H]3N(CCCCCO)C(=O)[C@@H]4C2C(=O)O1 (some centres not stated),1.37 (inactive),-0.165,-0.0643,-6.06 (inactive),0.549 (inactive),-0.382 (inactive)
CCCC[C@@H]1C[C@H]1[C@@H](NC(=O)c1ccccc1)c1ccc(-c2ccccc2)cc1,0.397 (inactive),-0.0572,-0.0371,-3.63 (inactive),-0.0528 (inactive),0.215 (inactive)
CC(C)C(=C=CC[C@H](O)c1ccccc1OCCO)CCO,-0.393 (inactive),0.81,-0.305,-3.12 (inactive),-0.106 (inactive),0.0237 (inactive)
C=CCN1C(=O)[C@@]2(O[C@@H](CCO)[C@H]([Si](C)(C)c3ccc(OC)cc3)[C@H]2C)c2cc(NC(C)=O)ccc21,0.149 (inactive),0.258,-2.74,-6.52 (inactive),-0.0604 (inactive),0.348 (inactive)
CC(C)CNC(=O)[C@@]1(C)c2ccccc2C(=O)N(C(C)C)[C@H]1c1ccc(CO)cc1,-0.776 (inactive),-0.692,1.22,-1.35 (inactive),0.221 (inactive),-0.0172 (inactive)
[N-]=[N+]=NCc1ccccc1C[C@@]1(C(=O)NCc2ccccc2)N=C(c2ccc(OCCCO)cc2)O[C@@H]1c1ccccc1CN=[N+]=[N-],0.804 (inactive),0.735,-2.59,3.34 (inactive),-0.174 (inactive),-0.332 (inactive)
COC(=O)c1c2oc(c1C(=O)OC)C(=O)N[C@H](Cc1ccccc1)Cn1nncc1C1(CCCCC1)NC(=O)N[C@H](CO)CC2,0.152 (inactive),-0.0356,1.06,-2.22 (inactive),-0.971 (inactive),-0.939 (inactive)
CC(C)(C)OC(=O)CC[C@@]1(C(N)=O)N=C(c2ccc(OCCCO)cc2)O[C@@H]1c1ccccc1N=[N+]=[N-],0.0344 (inactive),0.839,-0.338,-6.23 (inactive),-0.244 (inactive),-0.0977 (inactive)
COc1c(C)cc(-c2cc3c(c(-c4ccccc4)n2)[Si](C(C)C)(C(C)C)O[C@H]3c2ccccc2)cc1C,0.648 (inactive),-0.029,-2.88,-0.742 (inactive),-0.59 (inactive),-0.492 (inactive)
